Sampled rows, rich in hits. Any-hit rate of the full collection: about 2.5%.
MRP resist rev: reversal of MRP1-mediated doxorubicin resistance, primary screen, H69AR cells, doxorubicin co-treatment; hit rate 0.04% among 85,000; differential viability (reversal), % at 10 µM; H69AR cells + 2 uM doxorubicin, CellTiter-Glo, 72 h;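 active = viability drop by adding the cancer drug above about 55%, with treated viability meeting a 40% cutoff, limit read from the data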;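 also: viability without doxorubicin minus viability with 2 µM doxorubicin for each compound; larger differential means the compound sensitizes cells more to doxorubicin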
sEH activator: soluble epoxide hydrolase activators, primary screen, biochemical, human sEH. purified human sEH enzymatic activity, activator screen. activation, % at 2 µM. hit rate 0.04% among 91,000. AID 717, 2007; in the data active = activation above about 37%
Target sequence (P34913 whole entry, looked up): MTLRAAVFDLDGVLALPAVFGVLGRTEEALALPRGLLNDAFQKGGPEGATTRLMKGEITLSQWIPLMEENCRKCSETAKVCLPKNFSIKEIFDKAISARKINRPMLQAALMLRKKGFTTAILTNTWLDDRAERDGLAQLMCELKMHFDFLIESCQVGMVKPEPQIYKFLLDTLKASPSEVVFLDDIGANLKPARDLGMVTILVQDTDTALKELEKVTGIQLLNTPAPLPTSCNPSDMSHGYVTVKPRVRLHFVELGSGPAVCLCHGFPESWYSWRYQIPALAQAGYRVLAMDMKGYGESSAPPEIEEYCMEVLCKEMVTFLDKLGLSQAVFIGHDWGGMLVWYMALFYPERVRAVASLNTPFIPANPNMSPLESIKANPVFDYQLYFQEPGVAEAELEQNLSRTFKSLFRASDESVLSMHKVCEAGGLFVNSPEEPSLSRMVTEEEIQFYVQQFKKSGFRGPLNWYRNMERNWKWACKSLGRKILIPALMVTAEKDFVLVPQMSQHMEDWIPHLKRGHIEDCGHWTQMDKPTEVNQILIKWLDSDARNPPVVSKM
sEH inh: soluble epoxide hydrolase inhibitors, primary screen, biochemical, human sEH | Bifunctional epoxide hydrolase 2 (Homo sapiens), P34913 | recombinant human sEH enzymatic activity assay | inhibition, % at 2 µM | hit rate 0.34% among 91,000 | AID 707, 2007; in the data active = inhibition above about 80%
Measles CPE: compounds protecting cells from measles virus cytopathic effect, primary screen, measles RdRp inhibitor project, single point, MLSMR library, absorbance; Measles virus-infected cells, CPE protection; protection (pct of control), % at 4 µM; hit rate 1.5% among 140,000; AID 841, 2007; in the data active = protection mostly above about 24%, no sharp cut-off; inactive = mostly below about 26%
SDO1 yeast rescue: growth rescue of sdo1-depleted yeast, primary screen, S. cerevisiae, bone marrow failure model; hit rate 0.21% among 140,000; S. cerevisiae sdo1-depleted JHY4D growth rescue, OD600 30 h; active compounds read high; pdr5 snq2 efflux-pump mutant strain; z-score at 10 µM;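 active = z-score above 3 at both the 24 hr and the 30 hr optical density reads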;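 also: z-score against mean and SD of all compound wells on the same plate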
MRP-1 activ: H69AR viability gain despite doxorubicin, primary screen, MRP-1 activator project, H69AR cells, CellTiter-Glo; AID 799, 2007; viability increase, % at 10 µM; viability rescue; hit rate 0.61% among 140,000;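 active = viability gain under doxorubicin at or above a set limit, the compound median plus 3 SD, cut at about 4.7% in these data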;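 also: MRP-1 overexpressing cells given doxorubicin 25 µM after compound pretreatment; 18-22 h compound pretreatment then 72 h with doxorubicin before readout; 0% = doxorubicin-only wells and 100% = vehicle-treated cells without doxorubicin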
The depositor's hits bear a star; nt = no result given; [ ] = dose if it differs, or a comment.

SMILES | MRP resist rev | sEH activator | sEH inh | Measles CPE | SDO1 yeast rescue | MRP-1 activ
[O-][n+]1cccc2ncc3cscc3c21 | nt | nt | nt | 4.8 | -0.14 | -1.2
O=C(COC(=O)c1ccc(Br)o1)Nc1cccc(S(=O)(=O)N2CCCCCC2)c1 | nt | 6.2 | -4.2 | 34.4* | -0.58 | 0.9
O=C(NC1CCCC1)C(c1ccsc1)N(Cc1ccccc1)C(=O)Cc1cccs1 (stereo not given) | nt | -0.7 | 2.6 | 63.0* | -1.36 | -3.9
COCCCNC(=O)c1cccc(C(=O)NCCCOC)c1 | -3.6 | nt | nt | 23.1* | 0.87 | -2.4
O=C1c2ccccc2C(=O)N1CSc1nnc2c3ccccc3n(CCc3ccccc3)c2n1 | -20.1 | -12.6 | 14.5 | 33.7 | 0.25 | -1.8
CCNc1nc(NCC)n2c(SCC(=O)N3CC4(C)CC3CC(C)(C)C4)nnc2n1 (stereo not given) | nt | nt | nt | 18.9 | 0.89 | -1.7
CC(C)(C)c1ccc(CNc2cc(N3CCOCC3)ccc2[N+](=O)[O-])cc1 | nt | 5.0 | -3.0 | 15.7 | -0.75 | -1.7
Cc1ccc(C(=O)COc2ccccc2-c2ccccc2)cc1C | nt | nt | nt | 5.8 | 0.24 | 5.0*
O=C(NCCCN1CCCC1=O)c1cccc(C(F)(F)F)c1 | 6.1 | 1.1 | 2.6 | 3.2 | 0.37 | -0.4
CC1CCCN(S(=O)(=O)c2ccc(NC(=O)c3cccc(-n4cnnn4)c3)cc2)C1 (stereo not given) | -4.0 | -95.7 | 95.8* | 10.8 | 1.13 | -3.9
CC(=O)Nc1ccc(S(=O)(=O)N(C)c2ccccc2)cc1 | -9.3 | nt | nt | 6.9 | 1.34 | -3.6
CN(C)c1ccc(N/C=C/C(=O)C(C)(C)C)cc1 | -10.0 | -11.4 | 7.5 | 52.7* | 1.34 | -2.2
CC(C)c1ccc(-c2c(C#N)c(N)nc(SCC(=O)N3CCCCC3)c2C#N)cc1 | 3.0 | 7.5 | -7.2 | 33.1* | -0.02 | -4.2
CC(=O)/C(C#N)=C1\NC(=O)C(Cc2ccccc2)S1 (stereo not given) | 7.5 | nt | nt | 91.5* | 0.42[9.6 µM] | 4.9*
Oc1ccc(O)c(-c2cnns2)c1 | nt | nt | nt | 6.2 | 2.13 | 0.4
Cc1ccc(Cl)cc1N1CCN(C(=O)Cc2ccc(-n3c(=O)[nH]c4ccsc4c3=O)cc2)CC1 | nt | nt | nt | 16.2 | 1.67 | 9.7*
CCN1C(=O)C(C)S/C1=N\S(=O)(=O)c1ccc(Cl)s1 (stereo not given) | 7.1 | -14.1 | 15.1 | 4.6 | -0.15 | -3.0
CCOC(=O)Nc1ccc(C(=O)Oc2ccccc2)c(O)c1 | -0.3 | -3.1 | 0.8 | 39.8* | -0.46 | -0.6
Cc1csc(NC(=O)CN(C)S(=O)(=O)c2cccc3cccnc23)n1 | -5.6 | 8.3 | -9.7 | 2.9 | 0.27 | -0.5
CC(C)(C)C(=O)COC(=O)c1ccccc1O | nt | -0.6 | 3.5 | 8.1 | 0.54 | 0.7
O=C(CSc1nnc(-c2ccccc2)n1-c1ccc(Cl)cc1)N/N=C/c1ccco1 | nt | nt | nt | 13.5 | 1.14 | 5.2*
N#Cc1c(N)n(CCOC(=O)c2cccc(Br)c2)c2nc3ccccc3nc12 | 5.8 | -1.6 | 3.5 | 4.0 | -0.41 | 5.7*
COCCNC(=O)C(C)Oc1ccc(Cl)cc1Cl (stereo not given) | nt | -8.5 | 11.8 | 4.6 | 0.94 | -2.2
CCCCOC(=O)CCNc1n[nH]c(=O)[nH]c1=O | 19.2 | nt | nt | 55.7* | 1.71 | -0.7
O=C(NCCN1CCOCC1)c1cc(Cl)ccc1[N+](=O)[O-] | nt | nt | nt | 32.4* | 0.48 | 2.9
SMILES | MRP resist rev | sEH activator | sEH inh | Measles CPE | SDO1 yeast rescue | MRP-1 activ
O=C(NS(=O)(=O)Oc1cccc(Cl)c1Cl)OC[C@@H]1CCCN2CCCCC12 (stereo not given in full) | nt | nt | nt | 7.2 | 1.03 | -2.2
O=C(CSCc1ccc(Cl)cc1)N/N=C/c1ccccc1 | nt | -48.5 | 49.6 | 4.3 | -1.67 | 4.8*
Cc1cc(NC(=O)CN2CCc3ccccc3C2)nc2c1c(=O)oc1ccccc12 | -16.0 | nt | nt | nt | nt | nt
CN(/N=C/C=C/c1ccccc1)C1=NS(=O)(=O)c2ccccc21 | nt | nt | nt | 5.9 | 0.18 | 0.9
O=C(CSc1nc2ccccc2o1)Nc1ccccc1N1CCOCC1 | 11.8 | 3.9 | -4.6 | 47.6* | -1.48 | -1.3
Cc1ccccc1C(=NCCCN(C)C)c1ccccc1C | nt | nt | nt | 3.1 | 0.34 | -2.7
COc1ccc(CCNC(=O)c2c(C)noc2C)cc1 | 5.6 | -2.5 | 5.9 | 12.4 | 0.62 | 0.0
COc1cc(OC)c2c(OC)cccc2n1 | nt | nt | nt | 91.7* | -0.18 | -1.2
CCCOC(=S)NC(=O)c1sc2ccccc2c1Cl | nt | -13.0 | 11.5 | 3.2 | 1.03 | 5.7*
NS(=O)(=O)c1ccc(N=Nc2c(-c3ccccc3)[nH]n(-c3nc(-c4ccccc4)cs3)c2=O)cc1 | nt | nt | nt | 1.6 | -0.52 | 5.3*
CC(C)c1ccc(-c2c(C#N)c(N)nc(SCC(=O)N3CCCCCC3)c2C#N)cc1 | 0.4 | 0.9 | -3.9 | 13.1 | -1.11 | -1.3
Cc1ccc(NC(=O)/C(C#N)=C/c2ccc(C)s2)c(C)c1 | 9.6 | -0.3 | 2.7 | 14.1 | 0.75 | -0.7
CS(=O)(=O)NCC(c1ccco1)N1CCN(c2ccc(F)cc2)CC1 (stereo not given) | nt | nt | nt | 63.0* | 0.26 | 1.4
Cc1ccc(C2=[N+]([O-])C3(CCCCC/C3=N\O)N(O)C2(C)C)o1 (stereo not given) | 0.2 | nt | nt | 32.5 | 0.9 | -1.8
CCC(=O)N1CCN=C1SCc1ccc(Cl)cc1 | -0.4 | 11.9 | -12.6 | 4.8 | 0.68 | 3.0
O=C1CC(C(=O)Nc2nccs2)C(c2ccccc2)O1 (stereo not given) | -22.6 | nt | nt | 15.8 | 0.83 | 0.5
O=C1C(Cc2cccc([N+](=O)[O-])c2)SC(=Nc2ccccc2)N1c1ccccc1 (stereo not given) | nt | nt | nt | nt | -0.66 | 6.4*
Cc1cc(C(F)F)n2nc(C(=O)Nc3sc4c(c3C#N)CCC(C)C4)nc2n1 (stereo not given) | 11.2 | 7.9 | -8.6 | 4.1 | -0.84 | 0.1
COC(=O)c1ccc(N2C(=O)CC(N(C)CCc3ccc(OC)c(OC)c3)C2=O)cc1 (stereo not given) | 11.1 | -14.0 | 14.1 | 138.4* | -0.05 | -1.0
O=[N+]([O-])c1ccc(N2CCOCC2)cc1NC(c1ccccc1)c1ccccc1 | nt | nt | nt | 45.2* | 0.11 | -1.8
COc1ccc([N+](=O)[O-])cc1NC(=O)c1cn(-c2ccc(C)c(C)c2)c(=O)c2ccccc12 | nt | nt | nt | 7.9 | 0 | -3.2
Cc1[nH]c2ccccc2c1C(=O)CN1CCN(C/C=C/c2ccccc2)CC1 | nt | -5.1 | 6.0 | 36.2 | -0.43 | -3.9
O=C(COc1nsnc1N1CCOCC1)N/N=C/c1ccccc1O | nt | nt | nt | 17.1 | 0.44 | 5.5*

Source: PubChem
